Source: PubChem (National Center for Advancing Translational Sciences (NCATS))
ELG1 DNA repair = ELG1-dependent DNA repair inhibition; HEK293T ELG1-luciferase reporter, luminescence, 16 h; DNA damage induced by 5-fluorouridine; Potency, µM (doses to about 46.1 µM), inactives show at the highest dose activity change, negative = inhibition, usual class: inhibitors; actives 2.3% (n = 330,000); also: % is scaled to controls: 0 for no effect and ±100 for the full control effect; nearly all actives have a fitted effect of over 55% in size
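HEK293T cells expressing luciferase-tagged ELG1 (2,000/well) received 5-Fluorouridine plus compound or DMSO for 16 hr at 37 °C. Luciferase was read by ONE-Glo luminescence after 30 min at room temperature.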
Nrf2 block = blocks Nrf2 signaling | A549 ARE-Fluc reporter, luciferase luminescence, 18-24 h | Potency, µM (top dose mostly 46 µM), for the others: at the highest dose activity change, negative = inhibition, hits mostly inhibitors | actives 2.1% (n = 360,000) | AID 504444; also: % is scaled to controls: 0 for no effect and ±100 for the full control effect; nearly all actives have a fitted effect of over 60% in size
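A549 ARE_Fluc cells, 5000/well, 5% FBS OPTI-MEM; compounds in dose-response, 18-24 h at 37 °C/5% CO2; CellTiter-Fluor viability read (Ex 405/Em 525), then BugLite luciferase luminescence = Nrf2 activity.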
A549 tox-1 = kills or reduces viability of A549 cells in Nrf2 counter-screen; actives 0.16% (n = 390,000); Potency, µM (doses to about 46 µM), without a hit: top-dose activity change, negative = cytotoxicity, most hits filed as inhibitors; A549 ARE-Fluc cells, CellTiter-Fluor viability, 18-24 h; AID 504648; also: % is scaled to controls: 0 for no effect and ±100 for the full control effect
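Cytotoxicity counterscreen: CellTiter-Fluor fluorescence was measured in A549 ARE_Fluc cells after 18-24 h of compound exposure in a concentration series. The subsequent BugLite luminescent read reports ARE-luciferase activity.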
Nrf2 ARE act = Nrf2 pathway activation; Potency, µM (top dose mostly 46.1 µM), inactives show at the top dose activation, usual class: activators; actives 0.31% (n = 410,000); AREc32 ARE-luciferase reporter (MCF7-derived line), luminescence, 24 h; also: % of control where 0% means no effect; nearly all actives have a fitted effect of over 65% in size
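AREc32 cells carrying an ARE-driven firefly luciferase, 1000 cells/well in OPTI-MEM with 5% FBS, dosed after overnight attachment and incubated 24 hr at 37 deg C. Steady-Glo luminescence read after 30 min at RT.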
IDH1 R132H inh = human IDH1 R132H inhibition. O75874. IDH1-R132H enzyme, NADPH consumption, diaphorase/resazurin fluorescence. actives 0.093% (n = 390,000). Potency, µM (top dose mostly 76.6 µM), without a hit: at the highest dose activity change, negative = inhibition, hits mostly inhibitors; also: % is scaled to controls: 0 for no effect and ±100 for the full control effect; nearly all actives have a fitted effect of over 65% in size
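IDH1-R132H (0.5 ug/mL dispensed) in pH 7.5 Tris buffer was preincubated 30 min with compound, then given a substrate mix of 0.016 mM NADPH and 2 mM alpha-KG for 80 min at room temperature; remaining NADPH was read by diaphorase/resazurin fluorescence.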
FLuc enzyme inh = counter-screen for Nrf2 inhibitors: firefly luciferase enzyme inhibition. Potency, µM (series often up to 57.5 µM), without a hit: top-dose activity change, negative = inhibition, actives largely listed as inhibitors. purified firefly luciferase, luminescence inhibition. actives 4% (n = 1,400). shares compounds with Nrf2 block. AID 720522; also: % is scaled to controls: 0 for no effect and ±100 for the full control effect; nearly all actives have a fitted effect of over 65% in size
Target sequence (P08659 whole entry, looked up): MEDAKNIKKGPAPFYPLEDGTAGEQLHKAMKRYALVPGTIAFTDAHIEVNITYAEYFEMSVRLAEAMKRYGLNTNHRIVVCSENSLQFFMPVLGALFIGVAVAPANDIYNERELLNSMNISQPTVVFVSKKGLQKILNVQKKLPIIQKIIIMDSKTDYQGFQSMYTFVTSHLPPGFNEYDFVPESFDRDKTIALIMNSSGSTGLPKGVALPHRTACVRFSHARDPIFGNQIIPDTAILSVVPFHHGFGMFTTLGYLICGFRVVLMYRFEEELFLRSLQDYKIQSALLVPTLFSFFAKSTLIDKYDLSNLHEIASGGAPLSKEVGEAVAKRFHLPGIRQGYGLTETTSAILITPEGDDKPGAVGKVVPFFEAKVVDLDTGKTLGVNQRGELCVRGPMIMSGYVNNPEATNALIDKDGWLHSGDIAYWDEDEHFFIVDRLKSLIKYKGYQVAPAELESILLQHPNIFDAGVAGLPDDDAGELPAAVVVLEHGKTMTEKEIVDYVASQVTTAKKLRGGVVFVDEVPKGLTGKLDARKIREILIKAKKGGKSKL
A549 tox-2 = A549 cytotoxicity, Nrf2 inhibitor counterscreen; shares compounds with Nrf2 block; A549 ARE-Fluc cells, cytotoxicity counterscreen; Potency, µM (titrated, usually from 46.1 µM), without a hit: at the top dose activity change, negative = cytotoxicity, most hits filed as inhibitors; actives 2% (n = 1,400);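 also: cells exposed to compounds for 18 to 24 hours; % is scaled to controls: 0 for no effect and ±100 for the full control effect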
ARE-Fluc inh = reduces Nrf2 ARE reporter signal in A549 cells. AID 720524. A549 ARE-firefly luciferase reporter, luminescence. actives 74% (n = 1,400). Potency, µM (doses to about 46.1 µM), inactives show at the highest dose activity change, negative = inhibition, most hits filed as inhibitors. shares compounds with Nrf2 block; also: % is scaled to controls: 0 for no effect and ±100 for the full control effect; nearly all actives have a fitted effect of over 65% in size
The depositor's hits bear a star; ? = inconclusive; · = no result shown; [ ] = remark or other dose. Compounds with a hit are over-represented: about 3.8% of the library has one in this group of screens. Calls follow the shape of the dose curve; as a rule, active = well fitted curve in the direction sought with a large enough effect; inconclusive = small, poorly fitted or top-dose-only effect, or another doubt; inactive = no such curve, though single readings can be large; an effect the other way counts as inactive or inconclusive. Potency is read from the fitted curve at half-maximal effect.

SMILES	ELG1 DNA repair	Nrf2 block	A549 tox-1	Nrf2 ARE act	IDH1 R132H inh	FLuc enzyme inh	A549 tox-2	ARE-Fluc inh
Cc1coc2cc3oc(=O)c(CCC(=O)NCc4ccc(Cl)cc4)c(C)c3cc12	·	-24%	0%	0%	4%	·	·	·
CSc1ccccc1NC(=O)CSc1nnnn1-c1ccccc1SC	?	6%	2%	0%	3%	·	·	·
CC(=O)N1c2ccc(S(=O)(=O)NCC3CCC(C(=O)Nc4cc(C)ccc4C)CC3)cc2CC1C (stereo not drawn)	·	?	7%	4%	7%	·	·	·
CCN(CC)S(=O)(=O)c1cc(NC(=O)c2ccc(-n3cncn3)c([N+](=O)[O-])c2)ccc1C	?	4.1µM*	?	-1%	1%	1%	-10%	6.5µM*
COc1ccccc1C(=O)N1CCCC(C)(C(=O)NS(=O)(=O)C2CC2)C1 (stereo not drawn)	·	·	·	-1%[9.22 µM]	·	·	·	·
CC(C)=CCOc1c2ccoc2cc2oc(=O)ccc12	7%	5%	13%	4%	20%	·	·	·
CCCCc1ccc(-n2nc3cc(C)c(NC(=O)c4ccc(C#N)cc4F)cc3n2)cc1	·	16%	-8%	0%	12%	·	·	·
COc1cc2nc(Cl)nc(N3CCN(C)CC3)c2cc1OC	6%	·	·	·	·	·	·	·
CCOc1ccc(Oc2ccccc2NC(=O)CSCC(=O)Nc2cc(C)on2)cc1	21%	9.2µM*	-19%	2%	3%	-2%	-7%	7.3µM*
O=C1N(c2ccccc2)C[C@@H]2C[C@@H](c3cc4ccccc4o3)N3CCC[C@@]123	-3%	1.2µM*	?	0%	2%	-3%	-28%	2.6µM*
Cc1cc2c(=Cc3ccc(N(C)C)cc3)c3ccccc3n2[n+]1C	·	2.6µM*	16µM*	-1%	3%	-22%	?	6.5µM*
CC(C)COc1ccccc1C1CC(=O)Nc2cc3c(cc21)OCO3 (stereo not drawn)	·	8.2µM*	-17%	0%	-3%	-20%	?	23µM*
O=C(O)c1cc(-c2cccc([N+](=O)[O-])c2)n[nH]1	20%	-4%	0%	0%	6%	·	·	·
Cc1ccc(-c2cc(NC(=O)COc3c(C)cc(C)cc3C)on2)cc1	·	23%	9%	5%	-6%	·	·	·
CCOc1ccc(C(=O)Nc2ccccc2C(=O)OCc2cc(=O)n3nc(C4CC4)sc3n2)cc1	·	·	-2%	0%	12%	·	·	·
COc1ccc(S(=O)(=O)c2nnn(-c3ccc(C(C)C)cc3)c2C)cc1	·	9.2µM*	-20%	0%	4%	-1%	-1%	5.2µM*
Cc1nc(C)c(C(=O)NNS(=O)(=O)c2ccc3ccccc3c2)s1	-19%	9.2µM*	-14%	-1%	4%	4%	1%	?
COc1ccc(NS(=O)(=O)c2ccc(N3CCOCC3)c(N)c2)cc1	?	3.3µM*	-17%	-1%	-10%	-2%	0%	4.1µM*
COc1ccc(C(=O)Nc2ccc(C(=O)O)cc2NC(=O)c2ccc(OC)cc2)cc1	?	9%	8%	0%	-3%	·	·	·
Cc1ccc(OCCSc2nc3ccccc3n2CC(=O)N2CCCCC2)c(C)c1	·	?	-1%	0%	11%	·	·	·
COc1cc(OC)cc(-c2c(C#Cc3ccsc3)c3cc(-c4cc(OC)c(OC)c(OC)c4)ccc3n2C)c1	-10%	-9%	1%	-1%	11%	·	·	·
